# Data taken from the supplement of paper PMC9135407.
# “And” between values parts separate entries of the source, which are not always exact repeats. Equal values may be shown once. Where a name gives a salt, the structure may show the parent alone. Among all 5,800 compounds or so, about 620 (11%) showed activity.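 Rule for the calls: active = score above a cut-off or among the top three wells of a plate; in these data no inactive exceeds 0.85.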 This excerpt belongs to a sample that is enriched for actives.
# Tested on: primary human hepatic stellate cells (donor 1)
# Assay: scaled lipid accumulation score (0 = DMSO-like, 1 = nortriptyline-like); higher = stronger HSC inactivation (lipid re-accumulation), active = hit call of the paper
# Conditions: 48 h
# [1] = library stock concentration: 1 mM
# [2] = library stock concentration: 10 mM
# [3] = library stock concentration: 4.9 mM
# [4] = library stock concentration: 3.33 mM
# [5] = library stock concentration: 80 uM
# [6] = library stock concentration: 400 uM
# [7] = library stock concentration: 2 mM
# [8] = library stock concentration: 100 uM
# [9] = library stock concentration: 6.8 mM
compound,measurement,setting,value
CCCc1c(OCCCCc2nnn[nH]2)ccc(C(C)=O)c1O,scaled lipid accumulation score,[1],≤ 0 (inactive) and ≤ -0.021 (inactive)
same,scaled lipid accumulation score,[2],0.011 (inactive)
COc1cc2c(cc1OC)-c1c/c(=N\c3c(C)cc(C)cc3C)n(C)c(=O)n1CC2 [Trequinsin hydrochloride],scaled lipid accumulation score,[2],0.494 (inactive) and 0.174 (inactive)
COc1cc2c(cc1OC)-c1c/c(=N\c3c(C)cc(C)cc3C)n(C)c(=O)n1CC2 [Trequinsin],scaled lipid accumulation score,[3],0.164 (inactive)
same,scaled lipid accumulation score,library stock concentration: 12.3 mM,0.244 (inactive)
C#CC(N)CCC(=O)O (stereo unspecified) [gamma-Acetylinic GABA],scaled lipid accumulation score,[2],0.037 (inactive)
"C1CCC2(CC1)CCNCC2 [4,4-Pentamethylenepiperidine hydrochloride]",scaled lipid accumulation score,[2],0.028 (inactive)
CCCCCCCCCCCCCCCCCCCCCC(=O)NCCS(=O)(=O)O [N-Docosanoyl Taurine],scaled lipid accumulation score,[1],≤ 0 (inactive)
C(=C/CCNC)(/c1c2cccc1)\c3c(cccc3)CC2.Cl [Nortriptyline hydrochloride],scaled lipid accumulation score,[2],1.04 (active)
N[C@H]1CCN(O)C1=O,scaled lipid accumulation score,[2],≤ 0 (inactive)
NCc1cccc2ccncc12 [8-Isoquinoline methanamine (hydrochloride)],scaled lipid accumulation score,[1],0.003 (inactive)
CCCCCCNC(=O)Nc1ccc(S(=O)(=O)Nc2ccc(CCNC[C@H](O)COc3ccc(O)cc3)cc2)cc1,scaled lipid accumulation score,[2],0.462 (inactive)
O=C(O)CCCCCC[C@H]1C(=O)C[C@@H](O)[C@@H]1/C=C/[C@@H](O)Cc1ccccc1 [16-phenyl tetranor Prostaglandin E1],scaled lipid accumulation score,[1],0.017 (inactive)
CCCCCCCCCCCCCCCC(=O)OC[C@H](COP(=O)([O-])OCC[N+](C)(C)C)OC(=O)CCCC(=O)/C=C/C(=O)O,scaled lipid accumulation score,[1],0.034 (inactive)
O=C1C(Cl)=C(N2CCOCC2)C(=O)N1c1ccc(Cl)c(Cl)c1,scaled lipid accumulation score,[4],≤ -0.009 (inactive)
same,scaled lipid accumulation score,[2],≤ 0 (inactive)
COCC(=O)NC/C=C/c1ccc2ncnc(Nc3ccc(Oc4ccc(C)nc4)c(C)c3)c2c1 [listing 1 of 2 here],scaled lipid accumulation score,[5],≤ 0 (inactive)
same,scaled lipid accumulation score,[6],≤ 0 (inactive) and ≤ -0.005 (inactive)
same,scaled lipid accumulation score,[7],≤ 0 (inactive) and ≤ -0.005 (inactive)
same,scaled lipid accumulation score,[2],0.108 (inactive)
COc1ccc(Nc2ncnc3ccc(OC)cc23)cc1 [MPMQ hydrochloride],scaled lipid accumulation score,[2],0.051 (inactive)
COCC(=O)NC/C=C/c1ccc2ncnc(Nc3ccc(Oc4ccc(C)nc4)c(C)c3)c2c1 [listing 2 of 2 here],scaled lipid accumulation score,[2],1.46 (active)
NC1=NCCN1CC(=O)O [Cyclocreatine],scaled lipid accumulation score,[2],≤ 0 (inactive)
CCCCCCCCCCCCCCCC(=O)NCCS(=O)(=O)O [N-Palmitoyl Taurine],scaled lipid accumulation score,[1],≤ 0 (inactive)
"CCCS(=O)(=O)Nc1ccc(F)c(C(=O)c2c[nH]c3ncc(-c4ccc(Cl)cc4)cc23)c1F [Vemurafenib (PLX4032, RG7204)]",scaled lipid accumulation score,[4],≤ 0 (inactive)
same,scaled lipid accumulation score,[2],≤ 0 (inactive)
CCCS(=O)(=O)Nc1ccc(F)c(C(=O)c2c[nH]c3ncc(Cl)cc23)c1F [listing 1 of 2 here],scaled lipid accumulation score,[2],1.16 (active)
CCCS(=O)(=O)Nc1ccc(F)c(C(=O)c2c[nH]c3ncc(Cl)cc23)c1F [listing 2 of 2 here],scaled lipid accumulation score,[5],≤ 0 (inactive)
same,scaled lipid accumulation score,[6],≤ 0 (inactive) and 0.028 (inactive)
same,scaled lipid accumulation score,[7],≤ 0 (inactive) and 0.042 (inactive)
same,scaled lipid accumulation score,[4],≤ 0 (inactive)
same,scaled lipid accumulation score,[2],≤ 0 (inactive)
Cc1noc(-c2ccc(CSCCC(=O)O)cc2)c1NC(=O)OC(C)c1ccccc1Cl (stereo unspecified),scaled lipid accumulation score,[4],0.003 (inactive)
same,scaled lipid accumulation score,[2],≤ 0 (inactive)
CCCCCCCOC(=O)Cc1c(C)n(C(=O)c2ccc(Cl)cc2)c2ccc(OC)cc12 [Indomethacin heptyl ester],scaled lipid accumulation score,[1],0.015 (inactive)
CS(=O)(=O)c1ccc([C@H](O)[C@@H](COC(=O)CN)NC(=O)C(Cl)Cl)cc1 [Thiamphenicol glycinate],scaled lipid accumulation score,library stock concentration: 4.8 mM,0.01 (inactive)
O=C(O)Cn1nnc(-c2cc(N3CCC(Oc4cc(F)ccc4Br)CC3)no2)n1,scaled lipid accumulation score,[4],≤ 0 (inactive)
same,scaled lipid accumulation score,[2],≤ 0 (inactive)
CCCCC[C@H](O)/C=C/[C@@H]1[C@@H](C/C=C\CCCC(=O)N(CC)CC)[C@@H](O)C[C@H]1O [Prostaglandin F2.alpha. diethyl amide],scaled lipid accumulation score,[1],≤ 0 (inactive)
CCc1cccc(N(C)C(=N)Nc2cccc3ccccc23)c1.Cl,scaled lipid accumulation score,[2],0.912 (active)
CC1CCC(C(C)C)C(O)C1 (stereo not drawn) [Menthol(-)],scaled lipid accumulation score,[2],≤ -0.027 (inactive)
CC1(C)CC(=O)C(C2C3=C(CC(C)(C)CC3=O)Oc3ccccc32)C(=O)C1 (stereo unspecified),scaled lipid accumulation score,[2],≤ -0.002 (inactive)
CCCCCC1OC1C/C=C\C/C=C\C/C=C\CCCC(=O)O (stereo unspecified),scaled lipid accumulation score,[8],≤ -0.021 (inactive)
CC(=O)c1cnc2ccc(-c3cc(Cl)c(O)c(Cl)c3)nc2c1N[C@H]1CC[C@H](CN(C)C)CC1.Cl,scaled lipid accumulation score,[2],0.872 (active)
CC(=O)c1cnc2ccc(-c3cc(Cl)c(O)c(Cl)c3)nc2c1N[C@H]1CC[C@H](CN(C)C)CC1,scaled lipid accumulation score,[5],0.258 (inactive)
same,scaled lipid accumulation score,[6],0.847 (inactive)
same,scaled lipid accumulation score,[7],0.765 (inactive)
CCN(CC)CCNC(C(=O)OCCC(C)C)c1ccccc1 (stereo unspecified),scaled lipid accumulation score,[2],0.521 (inactive)
Cc1ccc(C(=O)NCCCCCC(=O)Nc2ccccc2N)cc1,scaled lipid accumulation score,[4],≤ -0.009 (inactive)
same,scaled lipid accumulation score,[2],0.662 (inactive)
c1ccc2c3c([nH]c2c1)C1C2CCC(C4CCCNC42)N1CC3 (stereo unspecified) [Nitrarine dihydrochloride],scaled lipid accumulation score,,≤ 0 (inactive)
CCOC(=O)[C@H](CCc1ccccc1)N[C@@H](C)C(=O)N1CCC[C@H]1C(=O)O [Enalapril Maleate],scaled lipid accumulation score,[4],0.026 (inactive)
same,scaled lipid accumulation score,[2],≤ 0 (inactive)
CCOC(=O)[C@H](CCc1ccccc1)N[C@@H](C)C(=O)N1CCC[C@H]1C(=O)O,scaled lipid accumulation score,[2],≤ 0 (inactive)
CCCNC(=O)[C@H]1O[C@@H]1C(=O)N[C@H](C(=O)N1CCC[C@H]1C(=O)OC)C(C)CC (stereo partly specified),scaled lipid accumulation score,library stock concentration: 12.6 mM,0.868 (active)
C[C@H](CS)C(=O)N1CCC[C@H]1C(=O)O [Captopril],scaled lipid accumulation score,,0.036 (inactive)
same,scaled lipid accumulation score,[4],≤ 0 (inactive)
same,scaled lipid accumulation score,library stock concentration: 9.2 mM,≤ -0.006 (inactive) and ≤ 0 (inactive)
same,scaled lipid accumulation score,[2],≤ 0 (inactive)
C[C@H](CS)C(=O)N1CCC[C@H]1C(=O)O,scaled lipid accumulation score,[2],≤ 0 (inactive)
CCOC(=O)[C@H](CCc1ccccc1)N[C@@H](C)C(=O)N1CCC[C@H]1C(=O)O [Enalapril],scaled lipid accumulation score,library stock concentration: 5.3 mM,≤ 0 (inactive)
CCOC(=O)[C@H](CCc1ccccc1)N[C@@H](C)C(=O)N1CCC[C@H]1C(=O)O [Enalapril maleate],scaled lipid accumulation score,,≤ 0 (inactive)
same,scaled lipid accumulation score,[2],≤ 0 (inactive)
O=C(O)/C(=C\c1c(C(=O)O)[nH]c2cc(Cl)cc(Cl)c12)c1ccccc1,scaled lipid accumulation score,[2],0.017 (inactive)
N[C@H](C(=O)O)[C@H](Cc1ccccc1)C(=O)O [L-Beta-threo-benzyl-aspartate],scaled lipid accumulation score,[2],≤ 0 (inactive)
CC(C)NC[C@H](O)COc1cccc2ccccc12 [(S)-Propranolol hydrochloride],scaled lipid accumulation score,[2],0.445 (inactive)
CC(C)NCC(O)COc1cccc2ccccc12.Cl (stereo unspecified),scaled lipid accumulation score,[2],0.882 (active)
CC(C)NC[C@@H](O)COc1cccc2ccccc12 [(R)-Propranolol hydrochloride],scaled lipid accumulation score,,0.415 (inactive)
CC(C)NC[C@H](O)COc1cccc2ccccc12 [(S)-(-)-Propranolol hydrochloride],scaled lipid accumulation score,[2],0.518 (inactive)
CC(C)NC[C@@H](O)COc1cccc2ccccc12 [Dexpropranolol hydrochloride],scaled lipid accumulation score,[9],0.521 (inactive)
same,scaled lipid accumulation score,[2],≤ 0 (inactive)
CC(C)NCC(O)COc1cccc2ccccc12 (racemic) [Propranolol hydrochloride (+/-)],scaled lipid accumulation score,[9],0.363 (inactive)
same,scaled lipid accumulation score,[2],0.457 (inactive)
CC(C)NCC(O)COc1cccc2ccccc12 (stereo unspecified) [Propranolol hydrochloride],scaled lipid accumulation score,,0.378 (inactive)
same,scaled lipid accumulation score,[2],0.74 (inactive)
CC(C)NCC(O)COc1cccc2ccccc12 (stereo unspecified),scaled lipid accumulation score,[2],0.847 (inactive)
CC(C)NC[C@@H](O)COc1cccc2ccccc12 [(R)-(+)-Propranolol hydrochloride],scaled lipid accumulation score,[2],0.656 (inactive)
CC(C)NC[C@H](O)COc1cccc2ccccc12.Cl,scaled lipid accumulation score,library stock concentration: 16.9 mM,1.02 (active)
CC(C)NCC(O)COc1cccc2ccccc12 (stereo unspecified) [Propranolol],scaled lipid accumulation score,library stock concentration: 7.7 mM,0.676 (inactive)
CC(C)NCC(O)COc1cccc2ccccc12 (stereo unspecified) [Propranolol HCl],scaled lipid accumulation score,[4],≤ 0 (inactive)
same,scaled lipid accumulation score,[2],0.555 (inactive)
CC(C)NC[C@H](O)COc1cccc2ccccc12 [(S)-propranolol hydrochloride],scaled lipid accumulation score,,0.444 (inactive)
CCCOc1ccc(/C=C2/SC(=O)NC2=O)cc1 [PIM1/2 Kinase Inhibitor VI],scaled lipid accumulation score,[4],0.001 (inactive)
C=CCn1c(=O)n([C@@H]2O[C@H](CO)[C@@H](O)[C@H]2O)c2nc(N)[nH]c(=O)c21,scaled lipid accumulation score,[2],0.047 (inactive)
"CCCCC(C)(C)[C@H](O)/C=C/[C@@H]1[C@@H](C/C=C\CCCC(=O)O)[C@H](O)C[C@H]1O [16,16-dimethyl Prostaglandin F2.beta.]",scaled lipid accumulation score,[1],≤ 0 (inactive)
CCCCCC=CCC=CC=CC=CC(SCC(NC(C)=O)C(=O)O)C(O)CCCC(=O)O (stereo unspecified) [N-Acetyl-leukotriene E4],scaled lipid accumulation score,[8],0.032 (inactive)
O=c1c2sc(-c3ccc(F)cc3)cc2ncn1Cc1nc2ccccc2[nH]1,scaled lipid accumulation score,[2],0.756 (active)
c1ccc(N2CCN(Cc3nc4ccccc4[nH]3)CC2)nc1 [ABT 724 trihydrochloride],scaled lipid accumulation score,[2],≤ -0.001 (inactive)
O=C(O)CCc1nc2ccccc2[nH]1,scaled lipid accumulation score,[2],0.2 (inactive)
CCCCCCCCCCCCCCCCOP(=O)([O-])OCC[N+](C)(C)C [Miltefosine],scaled lipid accumulation score,[1],≤ 0 (inactive)
same,scaled lipid accumulation score,[3],≤ -0.006 (inactive)
same,scaled lipid accumulation score,[2],0.007 (inactive)
O=C(NCc1cccc(O)c1)Nc1nc(-c2ccncc2)cs1 [listing 1 of 2 here],scaled lipid accumulation score,[4],0.56 (inactive)
O=C(NCc1cccc(O)c1)Nc1nc(-c2ccncc2)cs1 [listing 2 of 2 here],scaled lipid accumulation score,[2],1.02 (active)
O=C(NCc1ccccc1)c1csc(Nc2ccncn2)n1 [Thiazovivin],scaled lipid accumulation score,[4],≤ 0 (inactive)
same,scaled lipid accumulation score,[2],0.14 (inactive)
